Bioassay records deposited in PubChem BioAssay by several laboratories.
ROCK2 blocker – blocks human Rho kinase 2 activity; inhibition, % at 6 µM; purified ROCK2, Kinase-Glo ATP depletion luminescence; AID 604; O75116; 60,000 tested, 0.35% active;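 active means inhibition above the screen-wide mean inhibition plus 3 SD, cut at about 18% in these data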
PKA kinase inh – inhibitors of human protein kinase A; 65,000 tested, 0.1% active; PKA Kemptide phosphorylation, Kinase-Glo ATP luminescence; inhibition, % at 6 µM; P17612;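 active means inhibition above the screen-wide mean inhibition plus 3 SD, cut at about 21% in these data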
D1 mod – allosteric modulators of human D1 dopamine receptor; 58,000 tested, 5.9% active; B-score at 10 µM; HEK293 D1, CRE-luciferase, dopamine EC30 potentiation; actives deviate in either direction;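 active means luminescence count or its row- and column-corrected plate score outside the 99.7% band of the plate's sample wells, on either side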
Target sequence (P21728 whole entry, looked up): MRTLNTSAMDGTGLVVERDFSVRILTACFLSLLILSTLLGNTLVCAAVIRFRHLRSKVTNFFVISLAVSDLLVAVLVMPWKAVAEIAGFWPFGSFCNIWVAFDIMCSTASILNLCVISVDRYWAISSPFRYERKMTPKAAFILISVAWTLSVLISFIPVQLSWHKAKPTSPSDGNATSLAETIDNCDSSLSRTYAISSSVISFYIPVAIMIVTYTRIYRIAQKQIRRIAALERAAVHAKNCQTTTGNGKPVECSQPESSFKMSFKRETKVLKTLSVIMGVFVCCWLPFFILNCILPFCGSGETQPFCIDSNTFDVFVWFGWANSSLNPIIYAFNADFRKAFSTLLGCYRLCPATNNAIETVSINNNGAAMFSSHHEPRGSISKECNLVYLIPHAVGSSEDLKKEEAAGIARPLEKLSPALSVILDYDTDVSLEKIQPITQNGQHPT
hDAT+cocaine – changed human dopamine transporter uptake under cocaine IC80; LLC-PK1 hDAT cells, [14C]-dopamine uptake with cocaine IC80; actives deviate in either direction; 110,000 tested, 1.3% active; Q01959; B-score at 10 µM;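 active means Z score or B-score, a plate-position-corrected score, falls beyond the plate's 99.7% confidence bounds, in either direction; inactive means both scores lie inside the 99.7% bounds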
D1 mod confirm – D1 receptor (human) allosteric modulation, confirmed; HEK293 D1 CRE-luciferase, dopamine EC30 potentiation; active compounds read high; shares compounds with D1 mod; luminescence at 10 µM; 2,200 tested, 88% active; AID 642;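 active means luminescence in either of two replicates above the same-plate mean plus 3 SD of the low-dose dopamine control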
D1 ag no DA – D1 (human) signaling in absence of dopamine | HEK293 D1 CRE-luciferase, luminescence, no dopamine; active compounds read high | 1,900 tested, 0.8% active | shares compounds with D1 mod | luminescence at 10 µM; in the data active means luminescence above about 3900
Isoprot counter – counter-screen for D1 modulators: isoproterenol response in HEK293 cells | shares compounds with D1 mod | HEK293 D1 CRE-luciferase, isoproterenol EC30 counter-screen | calls only at 10 µM | 2,200 tested, 63% active | AID 647;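 active means luminescence in either replicate above plate mean of wells with a partly effective reference agonist dose plus 3 SD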;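 further: isoproterenol raises cAMP through native beta-adrenoceptor Gs so signal bypasses D1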
Of the large screens only hits and unclear results are named; the others gave an inactive call (follow-up assays come after a bar, where shown). The entries come from a sample that favours hits as a whole.

CC1CC(=O)C2=C(C1)Nc1ccccc1N(C(=O)COc1ccccc1)C2c1ccco1 (stereo not given)	D1 mod 14 | D1 mod confirm inactive | D1 ag no DA inactive | Isoprot counter inactive
CCCCCCCCn1c(N2CCN(c3cccc(Cl)c3)CC2)nc2c1c(=O)[nH]c(=O)n2C	none (no result: ROCK2 blocker, PKA kinase inh, D1 mod)
CC(=O)N1CCN(c2cc(N3CCc4ccccc4C3)c(F)cc2[N+](=O)[O-])CC1	none (no result: ROCK2 blocker, PKA kinase inh, D1 mod)
Cc1ccccc1NC(=O)c1ccc(-n2cncn2)nc1	none (no result: ROCK2 blocker, PKA kinase inh, D1 mod)
CCOC(=O)c1c(CC(C)C)csc1NC(C)=O	none (no result: D1 mod)
Cc1onc(-c2ccccc2Cl)c1C(=O)NCCn1c(C)cc2ccccc21	none (no result: hDAT+cocaine)
Cc1cc(C)c2c(n1)sc1c(N3CCN(CCO)CC3)ncnc12	D1 mod 7.2 | D1 mod confirm 11076 | D1 ag no DA inactive | Isoprot counter active
COC(=O)c1cc(=O)n(Cc2ccco2)c(=Nc2ccc(F)c(Cl)c2)s1	D1 mod 7.4 | D1 mod confirm 8744 | D1 ag no DA inactive | Isoprot counter inactive
N#Cc1c(-c2ccco2)cc(-c2ccc(F)cc2)nc1N	D1 mod 9.9 | D1 mod confirm 16300 | D1 ag no DA inactive | Isoprot counter active
O=c1c2c(-c3ccccc3)csc2nc2n1CCC2	none
CC1(C)CC(=O)C(CCC(=O)c2ccccc2)C(C)(C)N1 (stereo not given)	D1 mod 4.7 | D1 mod confirm inactive | D1 ag no DA inactive | Isoprot counter inactive
COc1cccc(N2CCN(c3ccc(S(=O)(=O)N4CCCC4)cc3)CC2)c1	none (no result: ROCK2 blocker, PKA kinase inh, D1 mod)
COC(=O)C(C#N)c1nc2ccccc2nc1N1CCCC1 (stereo not given)	D1 mod 5.5 | D1 mod confirm 9832 | Isoprot counter active
Cc1ccccc1CN1[C@@H](C(C)C)COCCS1(=O)=O	none (no result: ROCK2 blocker, PKA kinase inh, D1 mod)
Cc1cccc(-c2noc(CN(C(=O)C(c3ccccc3)c3ccccc3)C(C)C)n2)c1	none (no result: ROCK2 blocker, PKA kinase inh, D1 mod)
O=C(NCc1ccccc1)C1=C[C@H](C2CC2)C[C@H](OCCCCO)O1	none (no result: ROCK2 blocker, PKA kinase inh, D1 mod)
COc1ccc(-c2nc(N3CCCC3)nc3nn4c(C)cc(C)nc4c23)cc1	none (no result: hDAT+cocaine)
CCc1ccc(C(=O)NCC2COc3ccccc3O2)o1 (stereo not given)	D1 mod 3.7 | D1 mod confirm inactive | D1 ag no DA inactive | Isoprot counter inactive
Cc1[nH]nc2c1C(c1ccc(F)cc1)C1=C(CC(C)(C)CC1=O)N2 (stereo not given)	D1 mod 6.3 | D1 mod confirm 12860 | D1 ag no DA inactive | Isoprot counter inactive
CCN1C(=O)c2c(C)nc3ccccc3c2C1=O	D1 mod 16 | D1 mod confirm 15840 | D1 ag no DA inactive | Isoprot counter active
CCOC(=O)c1ccc2c(c1)nc(SCc1cn3ccsc3n1)n2CC	D1 mod 13 | D1 mod confirm 23916 | D1 ag no DA inactive | Isoprot counter active
COc1cc(/C=C(/C#N)C(=O)NCCc2c[nH]c3ccccc23)ccc1OCc1ccccc1F	none (no result: ROCK2 blocker, PKA kinase inh, D1 mod)
Cc1ccnc(SCCn2c(N3CC(C)CC(C)C3)nc3c2c(=O)n(C)c(=O)n3C)n1 (stereo not given)	D1 mod 3 | D1 mod confirm 5916 | D1 ag no DA inactive | Isoprot counter active
CC1(c2nnc(-c3ccccc3)o2)CC(c2ccc([N+](=O)[O-])cc2)=NO1 (stereo not given)	none (no result: ROCK2 blocker, PKA kinase inh, D1 mod)
COc1ccc(Cc2nnc(NC(=O)c3c(-c4ccccc4)noc3C)s2)cc1OC	none (no result: D1 mod, hDAT+cocaine)
N#CCc1nc2c3c4c(sc3ncn2n1)CCCC4	D1 mod 9.5 | D1 mod confirm 11284 | D1 ag no DA inactive | Isoprot counter active
C=CCn1c(SCc2nc3ccccc3nc2C)nnc1-c1ccoc1C	none
COc1ccc(Nc2nc3ccccc3nc2C)cc1	D1 mod 3.1 | D1 mod confirm 8152 | Isoprot counter inactive
O=C(O)c1cn(-c2ccccc2)nc1-c1cccnc1	none
C/C(CCc1oc2ccccc2c1-c1ccc(C)o1)=N/O	D1 mod 7.2 | D1 mod confirm 9460 | D1 ag no DA inactive | Isoprot counter inactive
Nc1nc2c3ccccc3nc(Cc3ccccc3)n2n1	D1 mod 16 | D1 mod confirm 11064 | D1 ag no DA inactive | Isoprot counter active
CCOC(=O)c1oc2ccccc2c1NC(=O)COC	D1 mod 21 | D1 mod confirm 20772 | D1 ag no DA inactive | Isoprot counter active
N#Cc1nc(-c2cccs2)oc1NCc1ccc(Cl)cc1	D1 mod 8.3 | D1 mod confirm 9676 | D1 ag no DA inactive | Isoprot counter active
Cc1nnc(NC(=O)CSc2nnc(Cc3cccn3C)n2-c2cccc(C(F)(F)F)c2)s1	D1 mod 3.4 | D1 mod confirm inactive | D1 ag no DA inactive | Isoprot counter inactive
CC(=O)n1c2ccccc2c2nc(NC(C)C)sc21	D1 mod 6.4 | D1 mod confirm 8636 | D1 ag no DA inactive | Isoprot counter active
CN1CCN(c2nc(-c3cccnc3)nc3ccccc23)CC1	none (no result: D1 mod)
CC(C)Cc1cc(-c2ccco2)c(C#N)c(N)n1	D1 mod 28 (no result: hDAT+cocaine) | D1 mod confirm 29116 | D1 ag no DA inactive | Isoprot counter active
COc1ccc(-n2c(Cc3cccn3C)nnc2SCC(=O)Nc2ccccc2OC)cc1	none
CCOC(=O)c1oc2nc(C(C)C)c3c(c2c1N)CC(C)(C)OC3	D1 mod 4.7 | D1 mod confirm 6644 | D1 ag no DA inactive | Isoprot counter active
CCCNC(=O)c1onc(CSc2ccc(Cl)cc2)c1C(=O)NCCC(C)C	none (no result: ROCK2 blocker, PKA kinase inh, D1 mod)
N#Cc1cc2c(nc1SCC(=O)O)CCCC2	none (no result: ROCK2 blocker, PKA kinase inh, D1 mod)
N#Cc1c2n(c3c(=O)n(Cc4ccccc4)cnc13)CCCC2	none
N#CCC(CNc1ncc(C(F)(F)F)cc1Cl)OC(=O)c1cccc([N+](=O)[O-])c1 (stereo not given)	none (no result: ROCK2 blocker, PKA kinase inh, D1 mod)
CCOC(=O)c1c(N)nn(C(=O)C(C)C)c1-c1ccccc1	D1 mod 6.8 | D1 mod confirm 18276 | D1 ag no DA inactive | Isoprot counter active
O=c1oc2ccccc2c2c1ncn2C1CCCCC1	D1 mod 7.4 | D1 mod confirm 20596 | D1 ag no DA inactive | Isoprot counter active
CCOC(=O)N1CCC(NC(=O)CSCc2nc(-c3cccc(OC)c3)oc2C)CC1	none
O=c1n(Cc2ccccc2)c2cc(Cl)cnc2n1Cc1ccccc1	D1 mod 8.1 | D1 mod confirm 9248 | D1 ag no DA inactive | Isoprot counter inactive
CCOC(=O)C1(S(=O)(=O)c2ccc(Cl)cc2)CCN(Cc2ccc(C)cc2)CC1	none (no result: ROCK2 blocker, PKA kinase inh, D1 mod)
O=C(OCCCCN1C(=O)c2ccccc2C1=O)c1n[nH]c2ccccc12	D1 mod 5.1 | D1 mod confirm 7836 | D1 ag no DA inactive | Isoprot counter inactive
CC(C)(C)[C@H]1C=C(C(=O)NC2CC2)O[C@@H](OCCCCO)C1	none (no result: ROCK2 blocker, PKA kinase inh, D1 mod)
COc1ccc(OC)c(C(=O)COC(=O)C2CC3CCCC(C2)C3=O)c1 (stereo not given)	D1 mod 2.2 | D1 mod confirm 9744 | D1 ag no DA inactive | Isoprot counter inactive
CCOC(=O)C1=C(c2cccc(Oc3ccccc3)c2)NC(=S)NC1C (stereo not given)	none (no result: ROCK2 blocker, PKA kinase inh, D1 mod)
